Pf apPOL block – Pf-apPOL DNA polymerase inhibition. Recombinant Pf-apPOL, molecular beacon fluorescence, 1.5 h. inhibition, % at 10 µM. actives 0.25% (n = 210,000). AID 1794808
mHTT-CaM PPI inh – disrupts binding of mutant huntingtin to calmodulin; AID 1671202; actives 3.6% (n = 190,000); inhibition, % at 15 µM; P42858; AlphaScreen His-mHTT/GST-CaM binding, luminescence;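 note: 0% = both proteins with DMSO and 100% = one protein alone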
An asterisk follows results filed as active; i = inactive; · = not tested or not shown. Sampled rows, rich in hits. Any-hit rate of the full collection: about 3.5%. Cut-off read from the data, not from the text of the source: active = inhibition above about 50%; inactive = the rest.

SMILES	Pf apPOL block	mHTT-CaM PPI inh
CCOc1ccc(C(Nc2ccccn2)c2ccc3ccc(C)nc3c2O)cc1OC (stereo not given)	1	49
CC[C@@H]1CC=C[C@H]2[C@H]1C(=O)N(Cc1ccccc1)[C@H]2c1ccc(C(F)(F)F)cc1	-4	71*
CCN1CCN(C(=O)c2ccc(-c3nc4ccccc4n(C)c3=O)cc2)CC1	-5	-2
CCCN1C(=O)Cc2ccccc2C1C(=O)NCc1ccccc1C(F)(F)F (stereo not given)	-6	1
Cc1ccc(N2C(=O)NC(=O)/C(=C\c3ccccc3Cl)C2=O)cc1	-7	2
O=C1CC(c2ccccc2)CC2=C1C(c1ccccc1C(F)(F)F)Nc1ccccc1N2 (stereo not given)	-4	19
CC1(C)C(C=C(Cl)Cl)C1C(=O)Nc1ccc([N+](=O)[O-])cc1 (stereo not given)	-6	99*
Cc1ccc(NC(=O)c2cc(N3C(=O)C=CC3=O)ccc2Cl)cc1C	-4	92*
COc1ccc(CN(CCC(c2ccc3c(c2)OCO3)c2ccccc2OC)C(C)=O)cc1OC (stereo not given)	-6	68*
Cn1c(C2CCN(C(=O)NCc3ccco3)C2)nc2cccnc21 (stereo not given)	12	14
COc1ccc(NC(=O)c2c(-c3c(Cl)cccc3Cl)noc2C)c([N+](=O)[O-])c1	11	53*
Cc1ccc(-c2nc3ccccc3s2)cc1NC(=O)c1ccco1	-7	0
O=C1NC(=Nc2ccccc2Cl)S/C1=C\c1cccc([N+](=O)[O-])c1O	6	44
CCOC(=O)c1csc(NC(=O)CSc2ccc(C)cc2)n1	-5	-17
COc1cccc(C(=O)N2CCc3c(c(C(=O)NCc4ccc(F)cc4)nn3C)C2)c1	-14	86*
COc1ccc(C2=NN(CCc3ccccn3)C(=O)C2)cc1	0	87*
Cc1ccccc1NC(=O)NCCn1ccnc1C	23	3
CCOc1cc(C(=O)NCCSc2c(C)[nH]c3ccccc23)cc(OCC)c1OCC	-6	19
Cc1ccccc1C(=O)N1CCC2(C1)NCc1ccccc1NC2=NC(C)(C)C (stereo not given)	-4	28
COc1cc(C)c(S(=O)(=O)n2nnc3ccccc32)cc1C	3	-14
O=C(NCCN1CCCCCC1)c1cc2n(n1)CCCN(Cc1ccc(F)cc1)C2=O	-2	41
COc1cccc(CNCc2cccc(F)c2)c1OC	-2	-2
COc1ccc2oc(-c3cccc(F)c3)cc(=O)c2c1	2	0
Cc1ccc(N2CCC(NC(=O)c3n[nH]c4ccccc34)C2=O)cc1C (stereo not given)	-2	-7
O=C(CN1C(=O)C(c2ccccc2)=NC12CCCCC2)Nc1ccccc1	-1	9
SMILES	Pf apPOL block	mHTT-CaM PPI inh
O=C(c1c(F)cccc1F)N1CCC(Oc2nc3ccccc3s2)CC1	-12	13
Cc1ccccc1CC(=O)N1CCC(COc2ccc(C(=O)NC3CC3)cc2)CC1	-4	7
O=[N+]([O-])c1ccc(NC(c2ccccn2)c2ccc3cccnc3c2O)cc1 (stereo not given)	-2	100*
CCN(CC)C(=O)Oc1ccc2c(-c3cc4cccc(OC)c4oc3=O)cc(=O)oc2c1	-4	-2
Cc1cc(C(c2ccccc2)c2cc(C)c(N)c(C)c2)cc(C)c1N	-4	80*
O=C1OCCN1C(=O)[C@H]1[C@H](c2ccc(F)cc2)C(c2cccc(Cl)c2)=NN1c1ccc(Br)cc1	-4	94*
CCN(CC)C(=NS(=O)(=O)c1ccc(C)cc1C)c1ccccc1	-3	-1
CC1(C(=O)NCc2ccc(F)cc2)CCCN(C(=O)NCCc2ccccc2)C1 (stereo not given)	1	-5
CC1=C(C(=O)Nc2cccc(C(F)(F)F)c2)C(c2ccncc2)C2=C(CCCC2=O)N1 (stereo not given)	-1	-1
Cc1cccc(N2CCN(C(=O)c3ccc4nc(-c5ccco5)c(-c5ccco5)nc4c3)CC2)c1C	0	78*
COc1ccc(C(=O)N2CCCC2c2nc(-c3cccc(C)c3)no2)c(OC)c1 (stereo not given)	-4	12
COc1ccc(S(=O)(=O)N2CCC(C(=O)Nc3cccc(C(C)=O)c3)CC2)cc1	99*	10
COCCn1cc2c3c(cccc31)CN(C(=O)c1cc(Cl)ccc1OC)CC2	0	71*
COc1ccc(C2C(C#N)=C(N)Oc3n[nH]c(-c4cccs4)c32)c(OC)c1OC (stereo not given)	2	15
Cc1cc2c(N3CCCC(C(=O)NCCN4CCCCCC4)C3)nccc2s1 (stereo not given)	-5	100*
Cc1sc2cc(C(=O)N3CCN(C)CC3)[nH]c2c1CN1CCOCC1	-2	7
N#CC1=C(N)Oc2n[nH]c(-c3ccc4c(c3)OCO4)c2C1c1ccc(Cl)cc1 (stereo not given)	-4	81*
Cc1ccc(OCC(=O)Nc2ccc(C(C)C)cc2)cc1	-1	-15
Cc1ccc(NC(=O)N2CC3CCCN3c3ccccc32)cc1F (stereo not given)	1	90*
COc1cc(/C=C2\C(=O)ON=C2C)cc(Cl)c1OCc1ccccc1	-1	91*
COc1cccc2cc(-c3nc4ccccc4[nH]3)c(=Nc3ccc(C(N)=O)cc3)oc12	0	-1
COc1ccc(-c2ccc(CCC(=O)O)n2-c2ccc(OC)cc2OC)cc1	-3	49
NS(=O)(=O)c1ccc(Nc2nc(-c3ccc(Cl)c(Cl)c3)cs2)cc1	1	100*
O=C(c1ccc(F)cc1Cl)N1CCC(c2nc(C3CC3)n[nH]2)CC1	-7	0
COc1ccc(C)cc1NC(=O)Cn1ccc2c(=O)[nH]ccc21	73*	39
SMILES	Pf apPOL block	mHTT-CaM PPI inh
Cn1c(N2CCC(C(=O)Nc3ccc(Cl)cc3)CC2)cc(=O)n(C)c1=O	-2	38
COc1ccc(C(=O)N(C(=O)N2CCCCC2)c2ccc(Cl)cc2)c(OC)c1	-6	-10
CCOC(=O)C1CCCN(C(=O)c2cncc(-c3cccc(F)c3)c2)C1 (stereo not given)	-5	-1
Cc1ccccc1Nc1nccc(C2CCCN(C(=O)Cc3cccs3)C2)n1 (stereo not given)	-3	10
Cc1ccc(O)c(C2NC(=O)c3c(sc(C)c3C)N2)c1 (stereo not given)	-6	72*
O=C(O)c1cccc(Nc2nc(-c3ccccc3)cs2)c1	1	16
O=C(NCc1cccs1)NC1CCCC(OC(=O)Nc2ccccc2)C1 (stereo not given)	-8	-3
COc1cccc(C2C=C(c3ccc(Cl)cc3)Nc3ncnn32)c1OC (stereo not given)	-5	58*
O=C1C(=O)N(Cc2ccc(Cl)c(Cl)c2)c2ccc([N+](=O)[O-])cc21	2	91*
Cc1ccc(C(=O)N2CCCCC2)c(C2CCN(C(=O)c3ccccc3F)CC2)n1	-6	5
COc1ccc(CNC2CCSC2)cc1 (stereo not given)	-4	-5
CSc1cccc(NC(=O)C(=O)NCCC2=CCCCC2)c1	-6	-14
COc1cccc(NC(=O)c2ccc(Cl)cc2[N+](=O)[O-])c1	-4	6
COc1cccc(/C=C2\Cc3ccccc3C2=O)c1OC	-5	-2
COc1cccc(C2Oc3ccc(Cl)cc3C3CC(c4ccco4)=NN32)c1 (stereo not given)	-12	47

Screening data as filed in PubChem BioAssay.
